Structures are written as SMILES. Screen size: about 16,000 compounds; about 5,100 (32%) were called active. About 25% were inconclusive and are not listed. The list shows a part of the results. Unmarked numbers belong to inactive results. Calls follow the shape of the dose curve; as a rule, active = well fitted curve in the direction sought with a large enough effect; inconclusive = small, poorly fitted or top-dose-only effect, or effect the other way; inactive = no such curve, though single readings can be large or run the other way.

Results on 48 compounds are retold here after PubChem BioAssay AID1851 (National Center for Advancing Translational Sciences (NCATS), 2009).
% is scaled to controls: 0 for no effect and ±100 for the full control effect.

For this experiment, the target named is Cytochrome P450 3A4 (Homo sapiens) (UniProt P08684). The experiment is described as follows: Cytochrome panel assay with activity outcomes. The conditions noted are these: recombinant CYP, pro-luciferin dealkylation, luminescence, p450-cyp3a4; series mostly up to 57.1 µM; activity, negative = inhibition: at the top concentration.
Sequence of Cytochrome P450 3A4 (Homo sapiens) (P08684 whole entry, looked up): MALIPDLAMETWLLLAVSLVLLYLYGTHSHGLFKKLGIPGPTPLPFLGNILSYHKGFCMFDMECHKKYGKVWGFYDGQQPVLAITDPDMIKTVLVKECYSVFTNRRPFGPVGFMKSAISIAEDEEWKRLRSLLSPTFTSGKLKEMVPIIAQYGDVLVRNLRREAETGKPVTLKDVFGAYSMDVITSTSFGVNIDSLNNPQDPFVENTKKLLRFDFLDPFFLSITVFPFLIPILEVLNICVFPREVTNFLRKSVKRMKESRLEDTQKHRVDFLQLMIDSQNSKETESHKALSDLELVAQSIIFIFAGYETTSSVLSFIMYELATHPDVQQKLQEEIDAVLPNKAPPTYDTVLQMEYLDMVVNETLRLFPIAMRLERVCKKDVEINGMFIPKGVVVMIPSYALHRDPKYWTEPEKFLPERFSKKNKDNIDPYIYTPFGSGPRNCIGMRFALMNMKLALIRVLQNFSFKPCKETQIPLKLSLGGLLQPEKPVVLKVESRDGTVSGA
On to `COc1ccc2c3c([nH]c2c1)[C@H]1C[C@@H]2[C@@H](C[C@@H](O)[C@H](OC)[C@H]2C(=O)O)CN1CC3`, for which the activity, negative = inhibition is -4.43% [at 11.4 µM].
Take `CCN1C(=O)C2(SC(NC(C)=O)=NN2C(C)=O)c2cc(C)ccc21` (stereo not drawn): the “activity, negative = inhibition” value is -6.6%.
Same read-out and setting: with `CCCC[C@@H]1C[C@H]1C(NC(=O)c1ccc(-c2ccccc2)cc1)c1ccc(-c2ccccc2)cc1` (stereo partly drawn) the figure was -9.94%.
Turning to `COc1ccccc1NC(=O)c1ccc(-n2cccn2)nc1`, the “activity, negative = inhibition” value was 0.809%.
Still for that read-out and setting: with `COc1ccc(C(=O)n2c(SC)nc3cc4c(cc32)OCCO4)cc1` the figure was -12% [at 2.29 µM].
For `C[C@@H]1O[C@@H](O)[C@@H](O)[C@H](O)[C@H]1O`, the activity, negative = inhibition is -3.34% [at 11.4 µM].
In the case of `COc1ccc(-c2cc(=O)c3c(O)cc(O)cc3o2)cc1`, the AC50 – broadly, the concentration at which the activity in the assay is half-maximal – is 2.51 µM (active).
On to `Cc1cc(=O)c2c(O)c(O)ccc2o1`, for which the “activity, negative = inhibition” value was -19.3%.
Same read-out and setting: with `CCOC(=O)CN1N=C(/C=C/c2ccc(C)cc2)CCC1=O` the figure was 19.5%.
For the compound `COc1cc(/C=C(/C#N)c2nc3ccccc3[nH]2)ccc1OCC(=O)Nc1ccccc1C`, the concentration at half-maximal activity (AC50) is 1.26 µM (active).
Take `CC(C)=NOC[C@@H](O)COCc1ccco1`: the activity, negative = inhibition is -14.7% [at 11.4 µM].
Same read-out and setting: with `COc1cc(C)c(Br)cc1S(=O)(=O)NCc1ccccc1` the figure was -0.507%; with `O=C(ON=C1CCN(S(=O)(=O)c2ccccc2)CC1)c1ccccc1`, 2.57%; with `O=C1c2ccccc2C(=O)N1CCSC(=S)N1CCOCC1`, 19.9%.
Consider `COc1ccccc1OCCN1C(=O)S/C(=C\c2ccco2)C1=O`, for which the AC50 is 14.1 µM (active).
As for `O=C(O)/C=C\C(=O)N1Cc2cc3ccccc3nc2C1`, the activity, negative = inhibition was -8.05% [at 11.4 µM].
Same read-out and setting: with `O=C(O)CCc1ccc(-c2ccccc2)[nH]1` the figure was -13.2% [at 11.4 µM].
On the same count and under the same terms, to `CN(C)c1nc(C#N)nc(N2CCOCC2)n1` belongs 2.43%.
In the case of `c1ccc2cc(-c3csnn3)ccc2c1`, the “activity, negative = inhibition” value is 16%.
Consider `COCCn1c(=O)c(-c2cc(F)cc(F)c2)nc2cnc(OC)nc21`, for which the AC50 was 15.8 µM (active).
In the case of `CCOc1ccc(-n2c(C)nc3cc(C(=O)NCc4ccco4)ccc32)cc1`, the “activity, negative = inhibition” value is -16.2%.
The same measure, in the same setting: with `O=C(O)/C=C1\NC(=O)c2ccccc21` the figure was -4.69%.
Take `CC(=O)NCCNc1cc(-c2ccccc2C)ncn1`: the “activity, negative = inhibition” value was -18%.
With `CCOc1ccc(C(C)=O)cc1N1C(=O)C2C(C1=O)C1C=CC2C12CC2` (stereo not drawn), the “activity, negative = inhibition” value is -8.58%.
Regarding `CC(C)(Oc1ccc(Cl)cc1)C(=O)Nc1ccncc1`, the AC50 is 0.794 µM (active).
Turning to `N#CCCn1c(=O)c(-c2cccc(C#N)c2)nc2cnc(Oc3cccc(Cl)c3)nc21`, the “activity, negative = inhibition” value is 12.9%.
Still for that read-out and setting: to `CO[C@@H]1COC(=O)[C@H]2CCCN2C(=O)C/C=C\[C@@H](C)[C@H](OC)COC(=O)[C@H]2CCCN2C(=O)C/C=C\[C@H]1C` belongs -3.39% [at 11.4 µM].
The same measure, in the same setting: to `Cc1cc(C)c[n+](CC(=O)c2cc3ccccc3oc2=O)c1` belongs -13.7%; to `CC1(C)[C@@H]2CC[C@]1(CC(=O)O)[C@H](Cl)C2`, -12.3% [at 11.4 µM].
`CNc1nc(-c2cccc(C#N)c2)nc2ccccc12`: the AC50 was 10 µM (active).
As to `O=C(c1cccc(F)c1)N1CCC2(CCCN(Cc3cc(C(F)(F)F)cc(C(F)(F)F)c3)C2)CC1`, the AC50 was 10 µM (active).
On the same count and under the same terms, to `COc1cccc(Cn2c(=O)cnc3cnc(Nc4cccc(OC)c4)nc32)c1` belongs 2 µM (active).
For `N=c1sccn1CC(=O)Nc1cccc(Oc2ccccc2)c1`, the activity, negative = inhibition is -7.61% [at 11.4 µM].
`Cc1ccccc1NC(=O)CSc1nc(N2CCCCC2)nc(N2CCCCC2)n1`: the AC50 was 2 µM (active).
Consider `Cc1ccc(C(=O)C(OC(=O)CN2C(=O)c3ccccc3C2=O)c2ccccc2)cc1` (stereo not drawn), for which the AC50 is 7.94 µM (active).
In the case of `COc1ccc(C(=O)N2CCC3(CCCN(Cc4cc(C(F)(F)F)cc(C(F)(F)F)c4)C3)CC2)cc1`, the AC50 is 10 µM (active).
Take `O=C(CSc1nnc2c3ccccc3c3ccccc3c2n1)Nc1ccccc1`: the activity, negative = inhibition is 1.75% [at 2.29 µM].
For `COc1cc(/C=N/NC(=O)c2cccc([N+](=O)[O-])c2)ccc1OCc1ccc(C)cc1`, the AC50 is 1.41 µM (active).
With `COc1cc(/C=N\Nc2ccc([N+](=O)[O-])cc2)ccc1OCC(=O)Nc1ccc(C)c(C)c1`, the AC50 is 3.98 µM (active).
As to `C=CC[C@@H]1C=C[C@H](O/N=C\[C@@H](C)[C@H](OCc2ccccc2)C(C)C)[C@H](CO)O1`, the AC50 was 3.98 µM (active).
Still for that read-out and setting: to `Fc1ccccc1NC(=S)NCCc1ccccc1` belongs 12.6 µM (active).
With `Oc1ccc(/C=N/NC(=S)NCc2ccco2)cc1`, the “activity, negative = inhibition” value was -2.66% [at 2.29 µM].
The same measure, in the same setting: with `N[C@@H](Cc1[nH]nc2ccccc12)C(=O)O` the figure was -7.68% [at 11.4 µM].
Take `COc1ncc2nc(-c3cn(C)c4ccccc34)c(=O)n(C)c2n1`: the AC50 was 5.01 µM (active).
With `CCOC(=O)N1CCN(C(=O)CNCc2cccs2)CC1`, the “activity, negative = inhibition” value was -4.69%.
Same read-out and setting: with `N=C(N)c1ccc(N=Nc2c(O)ccc3c2[nH]c2ccccc23)cc1` the figure was -6.87% [at 11.4 µM].
Turning to `CC1(C)[C@@H]2CC[C@]1(C)[C@@H](OC(=O)/C=C\c1ccccc1)C2`, the activity, negative = inhibition is -9.57% [at 11.4 µM].
On the same count and under the same terms, to `CC(=O)Nc1sc2c(c1C(N)=O)CCCC2` belongs -27.9%.
